Compound activity (PubChem BioAssay)
A selection: hits, their analogues and other compounds. The true share with any hit is near 18%.
TDP1 cell noCPT = qHTS for Inhibitors of human tyrosyl-DNA phosphodiesterase 1 (TDP1): qHTS in cells in absence of CPT; DT40 Tdp1-/- hTDP1 cells, no CPT, ATP luminescence, 48 h; Potency, µM (titrated, usually from 46.2 µM), most hits filed as inhibitors; 15% of 420,000 active; note: nearly all actives have a fitted effect of over 55% in size
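Growth kinetics read by CellTiter-Glo luminescence after ≥48 hr at 37 °C. Cells: DT40 Tdp1-/- stably carrying human TDP1, 400 per well, compound exposure in the absence of CPT (DMSO vehicle).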
KAT2A inh = qHTS Assay for Inhibitors of GCN5L2. Histone acetyltransferase KAT2A (Homo sapiens), Q92830. GCN5L2 HAT assay, ThioGlo1 CoA-SH fluorescence. Potency, µM (top dose mostly 58.9 µM), actives largely listed as inhibitors. 0.21% of 390,000 active. AID 504327, 2011
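GCN5L2 (20 nM) in 50mM HEPES pH 7.5, 0.1mM EDTA, 0.01% Tween-20 preincubated 15 min with compounds at room temperature. Reaction started with H3(1-25) 75uM, acetyl-CoA 70uM, ThioGlo1 50uM; CoA-thiol fluorescence (Ex340/Em540) read at 0 and 20 min.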
TDP1 inh = qHTS Assay for Inhibitors of Tyrosyl-DNA Phosphodiesterase (TDP1). Tyrosyl-DNA phosphodiesterase 1 (Homo sapiens), Q9NUW8. recombinant TDP1, AlphaScreen DNA substrate cleavage. Potency, µM (top dose mostly 130 µM), most hits filed as inhibitors. 0.28% of 350,000 active; note: nearly all actives have a fitted effect of over 40% in size
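Tdp1 1 nM final; 15 min RT w/ cpd; substrate 15 nM, 5 min; beads 10 ug/ml, 10 min; AlphaScreen read. Neg ctrl: no enzyme.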
VDR inh = Inhibitors of the vitamin D receptor (VDR): qHTS. VDR-SRC2-3 peptide fluorescence polarization, 2 h. 0.93% of 400,000 active. Potency, µM, actives largely listed as inhibitors
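Fluorescence polarization assay of small-molecule disruption of VDR binding to coregulator peptide SRC2-3. Compounds and controls pin-transferred, then read after 2 h incubation at ambient room temperature.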
DT40 TDP1 CPT = qHTS for Inhibitors of human tyrosyl-DNA phosphodiesterase 1 (TDP1): qHTS in cells in presence of CPT; chicken DT40 Tdp1-/-;hTDP1 cells + 20 nM CPT, ATP luminescence, 48 h; Potency, µM (series often up to 46.2 µM), most hits filed as inhibitors; 12% of 420,000 active; AID 686979, 2013; note: nearly all actives have a fitted effect of over 55% in size
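Cell growth measured by CellTiter-Glo luminescence after a minimum 48 h, 37 C compound exposure with 20 nM CPT in Tdp1-knockout DT40 cells stably expressing hTDP1, seeded 400/well; qHTS titration format.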
PLK1 PBD block = qHTS for Inhibitors of PLK1-PDB (polo-like kinase 1 - polo-box domain): Primary Screen | Serine/threonine-protein kinase PLK1 (Homo sapiens), P53350 | Plk1 PBD binding of FITC phosphopeptide, fluorescence polarization | Potency, µM, hits mostly inhibitors | 2.8% of 360,000 active; note: series mostly up to about 57 µM; nearly all actives have a fitted effect of over 65% in size
Target sequence (P53350 whole entry, looked up, the tested form may be a part): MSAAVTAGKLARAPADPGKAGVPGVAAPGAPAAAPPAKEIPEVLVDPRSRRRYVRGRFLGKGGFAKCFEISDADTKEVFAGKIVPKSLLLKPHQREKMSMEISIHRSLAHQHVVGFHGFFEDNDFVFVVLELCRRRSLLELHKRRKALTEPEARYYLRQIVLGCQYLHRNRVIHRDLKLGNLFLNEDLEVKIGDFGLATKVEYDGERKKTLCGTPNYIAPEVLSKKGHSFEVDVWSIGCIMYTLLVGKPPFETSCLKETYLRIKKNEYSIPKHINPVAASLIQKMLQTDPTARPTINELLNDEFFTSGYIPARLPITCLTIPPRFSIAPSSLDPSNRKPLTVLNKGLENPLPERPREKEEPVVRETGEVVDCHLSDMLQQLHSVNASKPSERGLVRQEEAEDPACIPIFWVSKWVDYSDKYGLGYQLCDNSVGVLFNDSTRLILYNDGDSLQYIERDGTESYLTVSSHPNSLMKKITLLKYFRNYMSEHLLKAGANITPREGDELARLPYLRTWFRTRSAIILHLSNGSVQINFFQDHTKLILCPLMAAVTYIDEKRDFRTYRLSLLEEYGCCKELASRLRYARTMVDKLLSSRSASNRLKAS
Numbers stand for hits; – = inactive; ? = inconclusive; · = no result given. Calls come from the whole dose curve; as a rule, active = well fitted curve in the direction sought with a large enough effect; inconclusive = small, poorly fitted or top-dose-only effect, or another doubt; inactive = no such curve, though single readings can be large; an effect the other way counts as inactive or inconclusive.

SMILES	TDP1 cell noCPT	KAT2A inh	TDP1 inh	VDR inh	DT40 TDP1 CPT	PLK1 PBD block
Cc1cc(NC(=O)NC(C(F)(F)F)C(F)(F)F)no1	–	–	·	–	–	–
CCCCn1c(C(C)NC(=O)COC)nc2ccccc21 (stereo not given)	?	–	–	–	?	–
Cc1ccc(Cn2c(C(=O)O)c(CNCc3cccs3)c3ccc(C)cc32)cc1	?	–	–	–	15µM	·
Cc1ccc(N=Nc2ccc(O)c3ncccc23)cc1	13µM	–	–	–	13µM	–
CCOC(=O)N1CCN(Cc2nc(N)nc(Nc3ccc(Oc4ccccc4)cc3)n2)CC1	16µM	–	–	?	?	–
CCCCNC(=O)C1(C)CCN1C(=O)c1cc(-c2cccs2)oc1C (stereo not given)	3.7µM	·	·	·	1.6µM	–
Cc1cccc(-c2nnnn2-c2cccc(C)c2)c1	–	–	–	–	–	–
Cc1ccc(NC(=O)c2nc(S(C)(=O)=O)ncc2N(Cc2cccc(F)c2)Cc2ccco2)cc1C	?	–	–	–	?	·
CC(C)Oc1ccc(C(=O)Nc2ccc(-c3nc4ccccc4s3)cc2)cc1	?	–	–	–	10.3µM	·
COc1ccc(NC(=S)N(CCN2CCOCC2)Cc2cc3cc4c(cc3[nH]c2=O)OCCO4)cc1	–	–	–	–	?	–
Cc1ccc(-c2ccc([C@H]3[C@H]4C=CC[C@@H](C)[C@@H]4C(=O)N3Cc3ccccc3)c(F)c2)cc1	?	–	–	–	?	–
Cc1cc(C)nc(NC(=O)c2cc(-c3ccc(C)s3)nc3ccccc23)c1	20.6µM	–	·	–	?	–
COc1ccc(C2Nc3ccccc3C(=O)N2Cc2cccnc2)cc1COc1ccc(NC(C)=O)cc1 (stereo not given)	·	·	–	·	·	·
Nc1[nH]c(C(=O)c2ccccc2)c(-c2ccncc2)c1C(=O)NCCc1c[nH]c2ccccc12	?	·	·	·	?	–
CC(C)NC(=O)c1ccc(CN2CCc3ccccc3C2)cc1	?	–	·	–	–	–
CCN1C(=O)CC(NCc2ccc(S(N)(=O)=O)cc2)C1=O (stereo not given)	–	–	–	–	–	–
CCOc1ccccc1N(C)C(=O)C1CCN(S(=O)(=O)c2cccc3nonc23)CC1	13µM	–	–	–	?	–
Cc1cccc(-c2nc(CN3CCCC(C(=O)NCc4ccc(Cl)cc4)C3)c(C)o2)c1 (stereo not given)	7.31µM	–	–	–	–	·
COCCn1c(=O)c(-c2ccc(OC)cc2)nc2cnc(Oc3ccc(OC)cc3)nc21	–	–	·	–	–	·
CCCCCCCNC(=O)C1(CC2CC(c3cccc(Br)c3)=NO2)CCN(C(=O)OC(C)(C)C)CC1 (stereo not given)	14.6µM	–	·	–	?	–
CC[C@@H](C)[C@H]1O[C@]2(CC[C@@H]1C)C[C@@H]1C[C@H](C/C=C(/C)[C@H](O[C@@H]3C[C@H](OC)[C@H](O[C@@H]4C[C@H](OC)[C@@H](O)[C@H](C)O4)[C@H](C)O3)[C@@H](C)/C=C\C=C3CO[C@@H]4[C@H](O)C(C)=C[C@@H](C(=O)O1)[C@]34O)O2 (tested in a mixture with another compound)	?	–	–	–	12µM	·
COc1ccccc1/C=C/CN1CCCC(CO)(Cc2cccc(Cl)c2)C1 (stereo not given)	23µM	–	–	–	?	–
COc1cc(OC)c(Cl)cc1N	16µM	–	–	–	?	6.7µM
COc1ccc(OC)c(NC(=O)CCN2CCCC(C)C2)c1 (stereo not given)	–	–	–	–	–	–
CCOC(=O)c1ccc(N2C(=O)c3n[nH]c(-c4cccs4)c3C2c2ccc(OCC)cc2)cc1 (stereo not given)	11.6µM	–	–	–	29.1µM	·
SMILES	TDP1 cell noCPT	KAT2A inh	TDP1 inh	VDR inh	DT40 TDP1 CPT	PLK1 PBD block
COc1ccc(/C=N\Nc2ccc([N+](=O)[O-])cc2[N+](=O)[O-])c(C(=O)O)c1OC	–	–	–	–	–	–
CC(NC(=O)Cc1ccsc1)c1ccc(Cl)cc1Cl (stereo not given)	–	–	·	–	–	–
COc1ccccc1-c1cnc(C(O)c2ccc(CN3CCCCC3)cc2)[nH]1 (stereo not given)	–	·	·	·	–	–
O=[N+]([O-])c1cc(C(F)(F)F)ccc1Sc1nccn1Cc1ccccc1	–	–	–	?	–	–
Cc1ccc(NC(=O)c2ccc(C)c(S(=O)(=O)N3CCCCCC3)c2)cc1	·	–	–	–	·	·
Cc1cc(Nc2cccc(C(F)(F)F)c2)nc2ccc(NC(=O)c3cccc(Cl)c3)cc12	6.5µM	–	–	–	13µM	·
CC(C)N(c1ccccc1)c1ccc(NC(=O)COC(=O)CCN2C(=O)c3cccc([N+](=O)[O-])c3C2=O)cc1	16µM	–	–	?	?	–
O=S(=O)(c1cnc2ccccc2c1)N1CCN(c2nc(-c3cccs3)nc3ccccc23)CC1	–	·	–	–	–	·
Cc1ccc2nc3c(c(C(=O)OCC(=O)NC4CCS(=O)(=O)C4)c2c1)CCCC3 (stereo not given)	–	–	–	–	–	–
C[C@@H](CSc1ccc(Br)cc1)CN1CC[C@H](C(C)(C)C)CCC1=O	?	–	–	–	?	–
COC(=O)C1(C(=O)OC)C[C@H](/C=C/c2ccccc2)N(Cc2ccccc2OC)[C@@H]1c1cccs1	23µM	·	·	·	26µM	–
CCOC(=O)c1c(NC(C)=O)c2c3c(sc2n1Cc1cccc(Cl)c1)CCCC3	15µM	–	–	–	?	·
CC(C)(C)OC(=O)CN1C(=O)S/C(=C\c2ccc(-c3cccc(C(=O)O)c3)o2)C1=O	·	–	·	·	·	·
Cc1ccc(-c2n[nH]c(=O)c3ccccc23)cc1S(=O)(=O)Nc1ccccc1	23.1µM	–	–	–	?	–
N#CC1=C2SCN(C3CCCCC3)CN2C(=O)CC1c1ccc(Br)cc1 (stereo not given)	?	35.5µM	–	17.8µM	?	·
